Screening results (PubChem)
Hsp70 activator: Hsp70 transcriptional activators, primary screen, cell-based, HeLa, Hsp70 promoter luciferase, luminescence, 10 µM. HeLa Hsp70 promoter luciferase reporter; scaled: vehicle 0, proteasome-inhibitor control 100%. 0.04% of 200,000 active. activation, % at 10 µM;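 active = activation above the mean across all tested compounds plus 3 SD, cutoff set per campaign, cut at about 5.5% in these data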;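 note: 100% = MG132 at 30 µM as the positive control and 0% = DMSO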
Wee1 degr inh: Wee1 degradation inhibitors, primary screen, cell-based, HeLa, Wee1K328M-luciferase, luminescence | AID 1321, 2008 | reporter increase, % at 5 µM | HeLa Luc-Wee1K328M stability; 100% = proteasome inhibitor MG132 effect | 1.2% of 220,000 active | Wee1-like protein kinase (Homo sapiens), P30291;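 active = activation above the mean of all tested compounds plus 3 SD, set per screening run, cut at about 8.8% in these data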;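 note: cells exposed to compound for 20 h before luminescence read; 0% = DMSO alone and 100% = MG132 at 30 µM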
Target sequence (P30291 whole entry K328M): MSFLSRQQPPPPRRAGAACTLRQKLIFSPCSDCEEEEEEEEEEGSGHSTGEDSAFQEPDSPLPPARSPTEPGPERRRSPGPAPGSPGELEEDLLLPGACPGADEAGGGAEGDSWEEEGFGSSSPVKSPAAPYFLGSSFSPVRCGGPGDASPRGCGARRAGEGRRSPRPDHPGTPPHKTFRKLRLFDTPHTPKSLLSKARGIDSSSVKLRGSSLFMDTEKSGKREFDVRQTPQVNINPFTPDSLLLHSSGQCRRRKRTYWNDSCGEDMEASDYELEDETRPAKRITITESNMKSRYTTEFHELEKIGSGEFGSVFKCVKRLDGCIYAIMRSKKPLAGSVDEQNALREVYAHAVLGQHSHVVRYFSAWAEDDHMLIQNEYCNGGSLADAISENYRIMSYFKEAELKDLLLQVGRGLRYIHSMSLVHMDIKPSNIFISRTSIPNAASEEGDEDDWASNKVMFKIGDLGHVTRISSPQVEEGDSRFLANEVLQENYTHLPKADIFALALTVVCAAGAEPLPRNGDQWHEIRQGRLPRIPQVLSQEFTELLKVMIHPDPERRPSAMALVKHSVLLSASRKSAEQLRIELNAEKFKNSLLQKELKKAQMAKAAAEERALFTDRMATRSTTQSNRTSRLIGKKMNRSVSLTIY
APP transl inh: inhibitors of APP translation via 5'UTR reporter, primary screen, APP 5'UTR luciferase, SH-SY5Y cells | SH-SY5Y APP 5'UTR-luciferase reporter, luminescence | inhibition, % at 2 µM | 0.82% of 190,000 active | AID 1285, 2008;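 active = inhibition above a set limit, derived from the sample mean plus 3 SD, cut at about 45% in these data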
STAT1 activator: STAT1 signaling activators, primary screen, cell-based, HTS, luciferase reporter. NIH 3T3 STAT1-luciferase reporter, IFN-gamma, luminescence; 100% = IFN-gamma alone, no compound. activation (% of control), % at 5.5 µM. 2.6% of 200,000 active. AID 932, 2007;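 active = activation above the screen-wide mean activation plus 3 SD, cut at about 130% in these data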;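 note: raw ratio to IFN-gamma control signal so 100% means no change and 0% no light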
NF-kB expr up: activators of NF-kB expression in neurons, primary screen, cell-based, HTS. human neuronal cells, NF-kB reporter expression; active compounds read high. fold change at 12.5 µM. 1.6% of 190,000 active. AID 1239, 2008; in the data active = fold change above about 3.3
APP 5'UTR act: activators of APP 5'UTR luciferase reporter, primary screen, SH-SY5Y cells. SH-SY5Y APP 5'UTR luciferase reporter, luminescence; zero percent = DMSO vehicle wells. activation, % at 2 µM. 1% of 190,000 active. AID 1276, 2008;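 active = activation above a set limit, based on mean plus 3 SD of controls, cut at about 140% in these data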
STAT1 activ conf: STAT1 signaling activators, confirmation, cell-based, HTS, luciferase reporter | shares compounds with STAT1 activator | NIH 3T3 STAT1-luciferase reporter, IFN-gamma potentiation, luminescence; 100% = IFN-gamma EC80 alone, no compound | activation (% of control), % at 5.7 µM | 97% of 1,200 active | AID 1262, 2008;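 active = activation above a set limit carried over from the earlier primary STAT1 screen, cut at about 140% in these data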;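 note: simple ratio to median IFN-gamma plus DMSO wells so 0% means no light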
NFkB act STAT1ct: NF-kB reporter activators, TNF-alpha stimulated, counter-screen for STAT1 activator project, cell-based, HEK293T, luciferase luminescence | shares compounds with STAT1 activator | 100% = TNF-alpha with vehicle only | activation (% of control), % at 5.7 µM | 43% of 1,200 active | AID 1306, 2008;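 active = activation above the mean of solvent-only control wells plus 3 SD, set per campaign, cut at about 130% in these data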;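 note: TNF-alpha given at a submaximal dose yielding about 80% of full reporter signal; values are well signal over median control so 100% means no change and 0% no light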
STAT3 act STAT1c: STAT3 reporter activation by STAT1 hits, confirmation, counter-screen for STAT1 activator project, U3A cells, luciferase, luminescence; shares compounds with STAT1 activator; IL-6; cells lack STAT1; 100 = IL-6 alone, no compound effect; activation (% of control), % at 5.7 µM; 46% of 1,200 active; AID 1316, 2008;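 active = activation above the solvent-only control well mean plus 3 SD, set per plate batch, cut at about 110% in these data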;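 note: 0% = no luminescence and 100% = median IL-6 plus DMSO wells; higher means more STAT3 reporter activation so hits are non-selective activators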
Active calls of the source: *; . = no result shown. Sampled rows, rich in hits. Any-hit rate of the full collection: about 4.8%.

SMILES	Hsp70 activator	Wee1 degr inh	APP transl inh	STAT1 activator	NF-kB expr up	APP 5'UTR act	STAT1 activ conf	NFkB act STAT1ct	STAT3 act STAT1c
CCOC(=O)c1sc2nc3c(cc2c1N)COC(C(C)C)C3 (centres undefined)	0.2	0.2	-144.9	214.4*	1.38	144.9*	233.0*	109.6	75.3
CCCn1nnc(NC(=O)c2cc3ccccc3o2)n1	0.0	-0.3	-98.2	125.3	2.79	98.2	.	.	.
O=C(Nc1ccc2c(c1)CCC2)c1ccccc1F	-0.4	6.6	-183.3	178.8*	8.26*	183.3*	221.6*	123.3	97.0
Cc1ccc2cc(CCNC(=O)c3ccco3)c(=O)[nH]c2c1C	0.4	-0.4	-129.4	155.5*	3.87*	129.4	200.9*	138.0*	121.4*
COc1ccccc1-c1nc(-c2ccc(C)nc2OC)no1	0.3	1.9	-46.4	156.8*	2.45	46.4	165.0*	126.4	102.7
CCOc1ccc(/C=N/NC(=O)CC(=O)NCc2ccccc2)cc1	-0.3	-2.0	-2.9	96.4	1.17	2.9	.	.	.
COc1ccccc1N(CN1CCCC1=O)C(=O)c1c(F)cccc1F	-0.4	-2.1	-6.1	98.8	1.01	6.1	.	.	.
COc1ccc(/C=N/Nc2cc(OC)ncn2)cc1	-0.2	-2.2	-202.7	152.4*	6.78*	202.7*	227.5*	97.6	84.0
COc1ccc(Cn2c(C3CC3)nc3ccc(NC(=O)C4CC4)cc3c2=O)cc1	0.4	4.2	-173.1	209.0*	8.4*	173.1*	294.0*	144.1*	124.3*
CC(Oc1cccc(Cl)c1)C(=O)Nc1cc(=O)n(C)c(=O)n1C (centres undefined)	-0.3	-0.9	-6.5	100.2	0.91	6.5	.	.	.
COc1ccccc1OCc1cc(-c2ccccc2)no1	0.1	3.9	-79.9	160.8*	4.34*	79.9	183.6*	138.0*	106.3
Cn1c(CCNC(=O)c2ccccc2Cl)n[nH]c1=S	-0.1	-1.4	-24.3	95.9	1.88	24.3	.	.	.
COc1cccc(-c2cc(C(=O)N3CCCCC3C)no2)c1 (centres undefined)	-0.1	0.7	-132.7	153.7*	3.61*	132.7	181.0*	133.7*	122.7*
Cc1ccc(S(=O)(=O)N/N=C\c2ccc(C)o2)cc1	-0.3	1.2	-9.5	101.9	0.95	9.5	.	.	.
O=C(N=Nc1c(O)n(Cc2ccccc2)c2ccccc12)c1ccc(O)cc1	0.1	-1.4	-152.8	161.0*	2.45	152.8*	217.4*	111.0	118.3*
Cc1ccc(/C=C2/CCc3c([nH]c4ccccc34)C2=O)cc1	0.1	1.7	-156.4	161.3*	2.53	156.4*	188.0*	140.5*	113.7*
Cc1ccsc1/C=N/Nc1nc2ccccc2[nH]1	0.3	1.4	-145.3	152.7*	5.32*	145.3*	192.8*	132.1	106.7
O=S(=O)(c1ccc(OCC(O)CNCc2ccco2)c(Cl)c1)N1CCOCC1 (centres undefined)	0.0	1.9	-11.3	90.3	1.07	11.3	.	.	.
c1ccc2c(c1)oc1c(Nc3ccc(CN4CCOCC4)cc3)ncnc12	-0.5	3.0	-187.1	157.8*	0.41	187.1*	207.4*	135.4*	115.4*
CCC(C)c1ccc(O)c(N)c1 (centres undefined)	-0.2	2.1	-17.7	81.4	0.77	17.7	.	.	.
